Assay results as given in PubChem BioAssay (NCI).
This is part of a sample that, as a whole, favours compounds with a hit. Of some 83,000 tested, about 20% had one in any assay.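 Compound tested at a single concentration for 48 hours in 96-well plates; a percent growth value below 10 was scored as active.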 Unmarked numbers belong to inactive results. Active and inactive are the calls of the source.

Legend:
Test in all cases: NCI-60 one-dose screen, 48 h (100 = growth as untreated, 0 = no growth, -100 = all killed)
Settings in all cases: 10 µM
[1] = tested on: BT-549 breast
[2] = tested on: MDA-MB-435 melanoma
[3] = tested on: SW-620 colon
[4] = tested on: MCF7 breast
[5] = tested on: HCT-116 colon
[6] = tested on: HCC-2998 colon

SMILES	growth [1]	growth [2]	growth [3]	growth [4]	growth [5]	growth [6]
CC(=O)O[C@]1(C)CC[C@H]2[C@H](CNCCc3ccc(Cl)cc3)C(=O)O[C@@H]2C2=C(C)C(=O)C[C@H]21	108%	88%	82%	68.4%	83.9%	94.6%
O=C1/C(=C\c2ccc(F)cc2)CN(C(=O)c2ccc([N+](=O)[O-])cc2)C/C1=C\c1ccc(F)cc1	5.36% (active)	-30% (active)	-58.4% (active)	-9.52% (active)	-72.7% (active)	-79.1% (active)
CCN(CC)CCNc1ccc(CO)c2oc3cc(Cl)ccc3c(=O)c12	94.9%	78.4%	71.3%	64.5%	58.6%	88.3%
CCOC(=O)N1C/C(=C/c2ccc(Cl)cc2)C(=O)/C(=C/c2ccc(Cl)cc2)C1	81.5%	38.4%	1.52% (active)	5.24% (active)	-60.4% (active)	-59.8% (active)
NC1=NC(=O)C(c2ccccc2)(c2ccccc2)S1	118%	121%	108%	105%	106%	108%
c1ccc(CSc2nnc3c4c5c(sc4nc(-c4cccnc4)n23)CCCCCC5)cc1	41.1%	19.1%	55.3%	37.6%	29.3%	46.5%
COc1ccc(Cl)cc1-n1nnc(-c2nc3ccccc3[nH]2)c1N	98.8%	88.6%	75.6%	94.3%	55.4%	93.4%
N=C(N)c1ccc(-c2ccc(-c3cccs3)o2)cc1	85.2%	-49.3% (active)	-47.9% (active)	3.09% (active)	7.25% (active)	-66% (active)
Cn1c([N+](=O)[O-])cnc1/C=C1\Oc2cc(Cl)ccc2C1=O	-32.6% (active)	-78% (active)	-47.3% (active)	19%	3.24% (active)	4.36% (active)
CC(C)(C)c1cc(Br)cc(C(C)(C)C)c1O	111%	95.8%	112%	99%	104%	103%
O=C1/C(=C\c2ccc(Br)cc2)CN(C(=O)c2ccccc2F)C/C1=C\c1ccc(Br)cc1	-0.615% (active)	-44.9% (active)	-56.4% (active)	-33.5% (active)	-76.1% (active)	-81.3% (active)
C#Cc1ccc(-n2c(/C=C/c3ccc(Cl)c(F)c3)nc3ncccc3c2=O)cc1	10.7%	-3.46% (active)	-27.3% (active)	3.48% (active)	-52.8% (active)	-84.3% (active)
O=C(c1cccs1)c1ccccc1Cc1ccccc1	106%	103%	104%	102%	113%	114%
COc1ccc(C2=Nc3c(C)nn(-c4ccccc4)c3NC(c3ccc(Oc4ccnc5cc(Cl)ccc45)c(OC)c3)C2)cc1 (centres undefined)	93%	80.4%	81.7%	60.6%	45.6%	89.7%
COc1ccc(-c2nc(-c3nc4ccc(Cl)cc4[nH]3)c3ccccn23)cc1	42.9%	58.3%	75.2%	41.5%	4.9% (active)	69.3%
Cc1[nH]nc2c1C(c1cnn(C)c1)C(C#N)=C(N)O2 (centres undefined)	102%	101%	102%	98%	104%	110%
COC(=O)C(=C\c1ccc2c(c1)OCO2)/C(=C/c1ccc2c(c1)OCO2)C(=O)OC	95.5%	104%	110%	96.9%	92.9%	94.6%
COc1ccc(-c2ccc(-c3ccc(C(=N)N)cn3)o2)cc1	86.3%	26.4%	80.4%	47.3%	45.9%	29.1%
COc1ccc(OC)c(/C=C/c2nc(SC)n(-c3ccc(Cl)cc3)n2)c1	80%	8.73% (active)	77.4%	46.7%	59.8%	69.6%
Cc1ccc(C(=O)N2C/C(=C/c3ccccc3)C(=O)/C(=C/c3ccccc3)C2)cc1	49.2%	-14.1% (active)	15.8%	7.53% (active)	-55.5% (active)	-48% (active)

SMILES	growth [1]	growth [2]	growth [3]	growth [4]	growth [5]	growth [6]
N#CCCN1C/C(=C/c2ccccc2)C(=O)/C(=C/c2ccccc2)C1	44.3%	-30.9% (active)	-24.9% (active)	-12% (active)	-81.7% (active)	-81% (active)
O=C(Nc1cccc(-n2cc(-c3ccncc3)c(-c3cc(O)cc(Cl)c3)n2)c1)c1ccc(N2CCOCC2)c(C(F)(F)F)c1	52.2%	23%	-26.2% (active)	29.7%	12.7%	-3.65% (active)
O=C(O)C(SC(C(=O)O)c1ccccc1)c1ccccc1 (centres undefined)	101%	116%	107%	96.3%	106%	103%
CCCC1(CC(=O)O)OCCc2c1[nH]c1ccccc21 (centres undefined)	119%	106%	115%	102%	107%	69.9%
O=C(CCCCC(=O)Nc1ccc2c(c1)/C(=C/c1ccc[nH]1)C(=O)N2)NO	97.1%	74.8%	83.9%	61.9%	88.3%	101%
O=C1/C(=C\c2ccc(Cl)cc2)CN(C(=O)c2ccccc2)C/C1=C\c1ccc(Cl)cc1	19.8%	-18.1% (active)	-33.8% (active)	2.9% (active)	-48.2% (active)	-71.8% (active)
CCN(CC)CCSCCCNc1c2ccc(Cl)cc2nc2ccc(OC)cc12	5.29% (active)	-94.7% (active)	-23.7% (active)	-33% (active)	-55.9% (active)	-73.2% (active)
Cc1ccc(C(=O)N2C/C(=C/c3ccc(F)cc3)C(=O)/C(=C/c3ccc(F)cc3)C2)cc1	92.5%	84.5%	82.4%	37.7%	10.6%	108%
Cc1occc1-c1nnc(SCC(=O)c2ccc(NC(=O)CC(C)C)cc2)o1	108%	97.9%	108%	107%	109%	74.5%
O=C(CCCCCCC(=O)Nc1cccnc1)NO	69.5%	19.8%	35.6%	35.3%	9.09% (active)	40%
COc1ccc2c(c1)C(=O)c1c-2c(OCCN(C)C)nc2cc(OC)c(OC)cc12	89.9%	56.8%	38.6%	28.9%	30%	63.2%
COc1ccc(Nc2ncnc3c2c(SC)nn3-c2ccccc2)cc1	96.5%	97.8%	103%	103%	89.2%	103%
CC/C(=C(/c1ccc(OCCN(C)C)cc1)c1ccc(OC(=O)CCC(=O)c2c(C)[nH]c(/C=C3\N=C(c4ccc[nH]4)C=C3OC)c2C)cc1)c1ccccc1	48.4%	14%	-42% (active)	-12.1% (active)	5.92% (active)	41.6%
CN1c2ccccc2[C@]2(Cc3ccccc3)Cc3ccccc3N[C@H]12	122%	117%	101%	94.1%	91.8%	103%
N#CC1=C(Nc2ccccc2Cl)SC(c2ccccc2O)NC1=O (centres undefined)	111%	120%	105%	105%	109%	109%
COc1cc(C2CC(c3ccc(Nc4ccnc5cc(Cl)ccc45)cc3)=NN2c2ccc(Cl)cc2)cc(OC)c1OC (centres undefined)	68.4%	8.05% (active)	39.4%	29.4%	46.6%	55.4%
N=C(N)c1ccc(-c2ccc(-c3ccco3)o2)cc1	80.2%	55.4%	60.3%	42.8%	42.5%	-28.3% (active)
CC/C(=C(/c1ccc(OCCN(C)C)cc1)c1ccc(OC(=O)CCCCC(=O)c2c(C)[nH]c(/C=C3\N=C(c4ccc[nH]4)C=C3OC)c2C)cc1)c1ccccc1	60.8%	61.4%	55.8%	-22% (active)	48.3%	76.6%
CC(=O)N1C/C(=C/c2ccc(Cl)cc2)C(=O)/C(=C/c2ccc(Cl)cc2)C1	-27.2% (active)	-50.3% (active)	-62.4% (active)	-48.4% (active)	-66.4% (active)	-85.1% (active)
